ABCB6 inh 2: human ABCB6 transporter inhibition. K562-ABCB6 porphyrin accumulation, flow cytometry, 1 h; hits give low values. fluorescence ratio to DMSO, % at 10 µM. actives 0.19% (n = 360,000). AID 602162;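 active means fluorescence ratio to DMSO below 75%, the collection mean minus 3 SD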;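 further: signal is porphyrin accumulated inside mitochondria; lower ratio means ABCB6 inhibition with less porphyrin fluorescence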
Target sequence (Q9NP58 whole entry, looked up): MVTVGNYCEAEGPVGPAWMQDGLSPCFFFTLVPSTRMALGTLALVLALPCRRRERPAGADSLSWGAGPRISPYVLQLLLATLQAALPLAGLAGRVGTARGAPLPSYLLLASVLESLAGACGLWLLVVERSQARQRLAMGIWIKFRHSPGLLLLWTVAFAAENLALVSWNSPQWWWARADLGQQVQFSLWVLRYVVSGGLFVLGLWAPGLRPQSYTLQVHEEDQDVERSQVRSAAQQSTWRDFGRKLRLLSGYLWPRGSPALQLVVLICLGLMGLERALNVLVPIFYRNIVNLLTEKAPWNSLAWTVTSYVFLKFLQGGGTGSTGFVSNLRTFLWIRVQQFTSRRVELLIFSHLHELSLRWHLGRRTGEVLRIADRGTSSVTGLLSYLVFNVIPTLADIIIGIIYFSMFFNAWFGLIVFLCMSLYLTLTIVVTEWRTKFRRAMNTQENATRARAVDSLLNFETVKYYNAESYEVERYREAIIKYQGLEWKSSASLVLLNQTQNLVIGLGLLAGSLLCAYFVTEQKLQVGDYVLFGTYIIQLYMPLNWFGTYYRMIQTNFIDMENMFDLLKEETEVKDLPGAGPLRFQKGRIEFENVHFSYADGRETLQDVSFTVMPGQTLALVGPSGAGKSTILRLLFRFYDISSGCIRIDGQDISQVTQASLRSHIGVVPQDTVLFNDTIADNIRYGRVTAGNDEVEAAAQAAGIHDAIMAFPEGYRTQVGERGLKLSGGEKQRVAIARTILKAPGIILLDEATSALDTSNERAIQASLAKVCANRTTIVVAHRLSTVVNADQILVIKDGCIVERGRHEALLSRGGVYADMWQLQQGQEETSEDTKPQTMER
rCAG binder: r(CAG) repeat RNA binding | TO-PRO-1 dye displacement fluorescence | inhibition, % at 3 µM | actives 1.3% (n = 370,000);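 active means inhibition above the plate cutoff, the mean of all test compounds on that plate plus 3 SD, cut at about 35% in these data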;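 further: higher means more dye released from RNA so lower well fluorescence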
Exocytosis inh: blocks lytic granule exocytosis. TALL-104 LAMP-1 surface exposure, flow cytometry; cells stimulated with thapsigargin and PMA. inhibition, % at 10 µM. actives 0.66% (n = 360,000). AID 651702;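 active means inhibition above about 55%, limit read from the data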
PG9 binder: binds the HIV-1 gp120 antibody PG9; TR-FRET gp120-PG9 antibody binding; actives 0.43% (n = 360,000); inhibition, % at 6.7 µM; AID 624416; in the data active means inhibition above about 8.5%
rCAG bind conf: r(CAG) RNA repeat binding, confirmation; actives 70% (n = 4,300); TO-PRO-1 dye displacement fluorescence; shares compounds with rCAG binder; inhibition, % at 3 µM;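 active means inhibition above a per-plate cutoff, the mean inhibition of sample wells plus 3 SD, cut at about 35% in these data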;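 further: loss of TO-PRO-1 fluorescence as compound displaces dye from 1x1 AA loop RNA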
dCAG dye counter: counter-screen for rCAG RNA binders: DNA CAG dye complex inhibitors; inhibition, % at 3 µM; d(CAG) DNA oligo TO-PRO-1 dye displacement, fluorescence; actives 94% (n = 4,300); shares compounds with rCAG binder;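 active means inhibition above its plate's cutoff, the mean test-well inhibition plus 3 SD, cut at about 4.8% in these data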;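 further: hits displace the dye from DNA and so lower well fluorescence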
Each line names hits and unclear results; the compound was inactive in the other large screens (follow-up assays come after a bar, where shown). This is a sample that favours compounds with a hit; in the whole collection about 2.5% have one here.

Cc1ccc(C(=O)C2=C(O)C(=O)N(Cc3cccnc3)C2c2ccc(N(C)C)cc2)o1 (stereo unspecified)	none
Cc1ccc(S(=O)(=O)NC(=O)Cn2nnc(-c3ccccc3)c2COc2ccc3ccccc3c2)cc1	rCAG binder 80 | rCAG bind conf 86 | dCAG dye counter 50
COc1ccc([C@@H]2CC=C(C(=O)O)[C@H](c3ccccc3F)N2S(=O)(=O)c2ccccc2C)cc1	rCAG binder 41 | rCAG bind conf 41 | dCAG dye counter 11
N#CC1(NC(=O)CN2C(=O)c3ccc([N+](=O)[O-])cc3C2=O)CCCCC1	none
N#Cc1c(-c2ccccc2)nc(SCC(=O)Nc2nnc(C(F)(F)F)s2)[nH]c1=O	rCAG binder 46.4 | rCAG bind conf inactive | dCAG dye counter 5.6
CCCOc1ccc(C(=O)N/N=C/c2c[nH]c3ccc(Br)cc23)cc1	rCAG binder 37 | rCAG bind conf inactive | dCAG dye counter 12
COc1ccc(NS(=O)(=O)c2ccc(O)c(NC(=O)c3ccc(S(=O)(=O)N4CCCCCC4)cc3)c2)cc1	rCAG binder 67.8 | rCAG bind conf 77.6 | dCAG dye counter 39.1
O=C(O)c1cccc(-n2cccc2/C=C2/NC(=O)N(c3cccc(Cl)c3)C2=O)c1	rCAG binder 36 | rCAG bind conf 35 | dCAG dye counter 10
NS(=O)(=O)c1ccc(N2C(=O)CCCC2=O)cc1	none
COc1ccc(/C=C/S(=O)(=O)NCC(C)C)c(CNC(=O)OC(C)(C)C)c1	none (no result: ABCB6 inh 2, Exocytosis inh, PG9 binder)
CC(=O)c1cccc(NC(=S)NNC(=O)c2ccc(C)c([N+](=O)[O-])c2)c1	rCAG binder 41 | rCAG bind conf 38 | dCAG dye counter 15
O=S(=O)(Nc1cc(S(=O)(=O)N2CCCC2)ccc1O)c1ccc(Cl)s1	none
CCCN1CCN(S(=O)(=O)c2ccc(-c3cc(C)no3)s2)CC1	none
CCc1nc(SCC(=O)Nc2nnc(C(C)C)s2)n[nH]1	none
COC(=O)c1ccc(OCc2nn[nH]n2)cc1	none
Cc1ccc(S(=O)(=O)Nc2cccc(S(=O)(=O)Nc3ccccc3C(=O)O)c2)c(C)c1	rCAG binder 67 | rCAG bind conf 65 | dCAG dye counter 26
CC(=O)c1ccc(NS(=O)(=O)c2ccc([N+](=O)[O-])cc2)cc1	none
CCN(Cc1ccccc1)S(=O)(=O)c1c(N)n(C)c(=O)n(C)c1=O	rCAG binder 52 | rCAG bind conf inactive | dCAG dye counter inactive
O=C(CSc1nc2ccccc2[nH]1)Nc1ccccc1N1CCOCC1	none
C=CCOc1c(Br)cc(/C=N/Nc2ccc(C(=O)O)cc2)cc1OCC	rCAG binder 83 | rCAG bind conf 66 | dCAG dye counter 26
COC(=O)c1sc(N2C(=O)C(O)=C(C(=O)c3ccc(C)o3)C2c2ccc(OC)c(OC)c2)nc1C (stereo unspecified)	rCAG binder 37 | rCAG bind conf 36 | dCAG dye counter 9.9
CC1(C(=O)Nc2ccccc2)Cc2c(-c3ccc4c(c3)OCO4)ccnc2O1 (stereo unspecified)	none
O=C1c2ccccc2C(=O)N1CSc1nnc2c3ccccc3n(CCc3ccccc3)c2n1	none (no result: rCAG binder, PG9 binder)
Cc1ccc([C@@H]2CC(=O)[C@@H]3CN(S(=O)(=O)c4ccc(C)cc4)[C@H](c4ccccc4)C[C@@H]3N2S(=O)(=O)c2ccc(Cl)cc2)cc1	none
CN(C(=O)c1cccc(NC(=O)Cc2ccc(NC(=O)C3CCN(C(=O)CCc4ccccc4)CC3)cc2)c1)C1CCCC1	none (no result: ABCB6 inh 2, Exocytosis inh)
Cc1ccc([C@H]2C(C(=O)O)=CC[C@@H](c3ccc4c(c3)OCO4)N2S(=O)(=O)c2ccc(C)cc2)cc1	rCAG binder 63 | rCAG bind conf 61 | dCAG dye counter 22
CC(C#N)(Cc1ccccc1)Nc1ccccc1 (stereo unspecified)	none
N#Cc1c(Nc2ccccc2C(F)(F)F)s[nH]c1=O	none
Cc1ccc(/C=N/NC(=O)c2nnn(-c3nonc3N)c2-c2ccc3c(c2)OCO3)s1	none
COC(=O)c1c(C)[nH]c(C)c1-c1ccc(C)cc1	rCAG binder 43.2 | rCAG bind conf inactive | dCAG dye counter inactive
C[C@@H]1CCCCO[C@H](CN(C)S(=O)(=O)c2ccccc2)[C@@H](C)CN([C@H](C)CO)C(=O)c2cc(NC(=O)Cc3ccccc3)ccc2O1	none
Cc1ccc(S(=O)(=O)NC(=O)c2cc(C)n(-c3cc(S(=O)(=O)N4CCOCC4)ccc3N3CCCC3)c2C)cc1	rCAG binder 36 | rCAG bind conf 49 | dCAG dye counter 15
Cc1cccc(C)c1NC(=O)C1(C)CN(S(C)(=O)=O)CC(=O)N1Cc1cccc(F)c1 (stereo unspecified)	none (no result: ABCB6 inh 2)
Cc1nnc(NC(=O)Nc2cccc(Cl)c2)s1	rCAG binder 50 | rCAG bind conf inactive | dCAG dye counter 12
CN1CCN(C(=O)CCCN2C(=O)/C(=C/c3ccc(Cl)cc3)SC2=S)CC1	none (no result: rCAG binder, PG9 binder)
COC(=O)C(CC(=O)c1ccc(Br)cc1)n1nc(C)cc1C (stereo unspecified)	none
NNC(=O)c1cc2ccccc2cc1O	rCAG binder 41 | rCAG bind conf inactive | dCAG dye counter inactive
CCCc1ccc(S(=O)(=O)N2CCN(C(=O)CN3C(=O)NC(C)(C4CC4)C3=O)CC2)cc1 (stereo unspecified)	none
N=C1SCC(=O)N1c1ccccc1Cl	none
O=C(O)c1ccccc1NC(=O)C(Cc1ccccc1)N1C(=O)c2ccccc2C1=O (stereo unspecified)	rCAG binder 42 | rCAG bind conf 49 | dCAG dye counter 12
O=S1(=O)c2ccc(N3CCCC3)cc2Oc2ccccc2CN1Cc1cn(Cc2ccc(F)cc2)nn1	none (no result: ABCB6 inh 2, Exocytosis inh, PG9 binder)
CCCCCCCC(=O)Nc1ccc(S(=O)(=O)Nc2nccs2)cc1	rCAG binder 55 | rCAG bind conf 41 | dCAG dye counter 18
CC(C)(C)c1ccc(S(=O)(=O)NC(=O)C2(C)CCN2C(=O)C2(c3ccccc3)CC2)cc1 (stereo unspecified)	rCAG binder 47.1 | rCAG bind conf 39.9 | dCAG dye counter 10.1
Cc1cc(C(=O)CN2C(=O)C(=O)N(CCC3=CCCCC3)C2=O)c(C)n1C	none
CCCCN(C)C(=O)c1cccc(OC2CCN(CC(C)(C)C)CC2)c1	none
COc1cc2ccccc2cc1C(=O)NC(=S)Nc1cccc(C(=O)O)c1	rCAG binder 39 | rCAG bind conf 69 | dCAG dye counter 34
Cc1cccc(NC(=O)C2CC(=O)NC(Nc3nc4ccccc4s3)=N2)c1 (stereo unspecified)	none (no result: ABCB6 inh 2, Exocytosis inh)
COc1ccc(C(=O)N/N=C/c2c[nH]c3ccccc23)cc1	none
